Among all 10,000 compounds or so, about 20 (0.2%) were called active. How the calls were made is not given here. A selection follows.
Assay: enhancers of VCAM-1 display on endothelial cells, imaging, high-content imaging, pooled HUVEC, TNFa stimulus (AID 457)
Settings: TNFa-induced VCAM-1 immunofluorescence imaging; concentration not given here

Q: Which augmentation does the source give for COCCNC(=O)CN1CCN(C(c2ccccc2)c2ccccc2)CC1 here?
A: inactive

Q: Which augmentation does the source give for Cc1ccc(CN2CCN(C(=O)C3CCC3)CC2)cc1 here?
A: inactive

Q: Which augmentation does the source give for Cc1cc(NC(=O)CCOc2ccccc2)no1 here?
A: inactive

Q: For COc1ccc(N2C(=O)C3CCCN3C2c2ccc(F)cc2)cc1Cl (stereo unspecified), which augmentation is on record?
A: inactive

Q: For O=c1c2cnn(-c3ccccc3)c2ncn1/N=C/c1ccncc1, which augmentation is on record?
A: inactive

Q: For COC(=O)c1[nH]c2ccc(C)cc2c1NC(=O)CN1CCN(C(=O)c2ccccc2)CC1, which augmentation is on record?
A: inactive

Q: Which augmentation does the source give for CC1Cc2cc(/C(O)=C3/C(=O)C(=O)N(CCN4CCOCC4)C3c3cccc(O)c3)ccc2O1 (stereo unspecified) here?
A: inactive

Q: Which augmentation does the source give for Clc1ccc(-c2nnc3sc(-c4ccc(Br)o4)nn23)cc1 here?
A: inactive

Q: Which augmentation does the source give for CCCCN(CCCNC(=O)C1CCN(S(=O)(=O)CC)CC1)c1ccccc1 here?
A: inactive

Q: With CS(=O)(=O)N(CC(=O)N1CCN(c2cccc(Cl)c2)CC1)C1CCCCC1 as the compound, how does the augmentation read?
A: inactive

Q: With CC1CCN(CCCNC(=O)c2coc3nc4ccccc4nc23)CC1 as the compound, how does the augmentation read?
A: inactive

Q: With COc1ccc(-c2nnc(SCC#N)o2)cc1 as the compound, how does the augmentation read?
A: inactive

Q: For O=C(CSc1nnnn1-c1ccc2c(c1)OCO2)NCc1cccs1, which augmentation is on record?
A: inactive

Q: Which augmentation does the source give for CCOC(=O)N1CCN(C(=O)c2csc3c2CCCCC3)CC1 here?
A: inactive

Q: Which augmentation does the source give for Cc1cccc(-n2ncc3c(NCc4ccccn4)ncnc32)c1 here?
A: inactive

Q: For CCCN(CCC)C(=O)c1c(C)[nH]c(C(=O)OCC)c1C, which augmentation is on record?
A: inactive

Q: Which augmentation does the source give for CCOC(=O)c1ccc2nc(C)c3c(c2c1)OC(C)C3 (stereo unspecified) here?
A: inactive

Q: Which augmentation does the source give for Cc1c(NC(=O)C2CCCNC2=O)c(=O)n(-c2ccccc2)n1C (stereo unspecified) here?
A: inactive

Q: For O=C1CC(c2ccccc2)Cc2nc(N3CCc4ccccc43)ncc21 (stereo unspecified), which augmentation is on record?
A: inactive

Q: Which augmentation does the source give for CC(=O)N1CCN(c2ccc(S(=O)(=O)N3CCCCC3)cn2)CC1 here?
A: inactive

Q: For COc1cc(OC)cc(-c2nc3cc(C)ccc3o2)c1, which augmentation is on record?
A: inactive

Q: Which augmentation does the source give for CC1CN(C(=O)CSc2nnc(-c3ccc(Cl)cc3)n2C)CC(C)O1 (stereo unspecified) here?
A: inactive

Q: With CCCOc1ccccc1NC(=O)c1ccc(N)cc1 as the compound, how does the augmentation read?
A: inactive

Q: With C=CCSc1ncccc1C(=O)O as the compound, how does the augmentation read?
A: inactive

Q: With CCN(CCNC(=O)C1CCN(S(=O)(=O)CC)CC1)c1ccccc1 as the compound, how does the augmentation read?
A: inactive

Q: Which augmentation does the source give for Cc1oc2cc3c(C(=O)OCCN(C)C)c(C)oc3cc2c1C(=O)OCCN(C)C here?
A: inactive

Q: With Cc1nc(CNS(=O)(=O)c2cccc(F)c2)cs1 as the compound, how does the augmentation read?
A: inactive

Q: Which augmentation does the source give for CCN(CC)c1ccc2c(c1)CCCN2 here?
A: inactive

Q: With Cc1onc(-c2ccccc2)c1C(=O)N1CCCSC1=Nc1ccccc1 as the compound, how does the augmentation read?
A: inactive

Q: With COCCN1CCN(c2c(C)c(C)nc3cc(-c4cccc(OC)c4)nn23)CC1 as the compound, how does the augmentation read?
A: inactive

Q: Which augmentation does the source give for C=CCN1C(=O)C2(/C(=C(\O)c3ccc4c(c3)OCCO4)C(=O)C(=O)N2CCCOC)c2ccccc21 (stereo unspecified) here?
A: inactive

Q: With C=CCOc1nc(N2CCCC2)nc(N2CCCC2)n1 as the compound, how does the augmentation read?
A: inactive

Q: For O=C(c1cccc2c1C(=O)N(Cc1cccnc1)C2)N1CCN(c2ccccc2)CC1, which augmentation is on record?
A: inactive

Q: For Cc1nnc2ccc(N3CCC4(CC3)OCCO4)nn12, which augmentation is on record?
A: inactive

Q: For Cc1nc(CCNS(=O)(=O)c2cccs2)cs1, which augmentation is on record?
A: inactive

Q: With CC(O)CN1C(=O)C(CC(=O)Nc2ccc(Cl)cc2)SC1=Nc1ccccc1 (stereo unspecified) as the compound, how does the augmentation read?
A: inactive

Q: For CCn1c(SCC(=O)C(C)(C)C)nnc1-c1cnccn1, which augmentation is on record?
A: inactive

Q: With c1ccc(CCNc2ccc3nncn3n2)cc1 as the compound, how does the augmentation read?
A: inactive

Q: For O=C(NCc1nc2ccccc2[nH]1)c1ccc(Cl)c(S(=O)(=O)N2CCCC2)c1, which augmentation is on record?
A: inactive

Q: For Cc1cccc(Nc2nc(N)nc(CN3CCC(C(N)=O)CC3)n2)c1C, which augmentation is on record?
A: inactive

Q: With O=C(Nc1cccc(NC(=O)c2ccco2)c1)c1ccc2c(c1)OCO2 as the compound, how does the augmentation read?
A: inactive

Q: For COc1ccccc1OCCn1c(=O)sc2ccccc21, which augmentation is on record?
A: inactive

Q: With O=C(Cc1ccccc1)Nc1ccc(CN2CCOCC2)cc1 as the compound, how does the augmentation read?
A: inactive

Q: Which augmentation does the source give for Cc1ccc2[nH]c(=O)c3cc(C(=O)NCCN4CCN(C)CC4)sc3c2c1 here?
A: inactive

Q: Which augmentation does the source give for CCOC(=O)N1CCN(C(=O)CSc2cc(C)nc3c(-c4ccccc4OC)c(C)nn23)CC1 here?
A: inactive

Q: For COc1ccc(-c2nc(C#N)c(N3CCN(c4ccccc4)CC3)o2)cc1, which augmentation is on record?
A: inactive

Q: Which augmentation does the source give for CC(C)CNC(=O)c1ccccc1NC(=O)c1ccc(CN2CCOCC2)cc1 here?
A: inactive

Q: With CCCN1CCN(CCCNC(=O)C2CCCN(c3nc4ccc(OCC)cc4s3)C2)CC1 (stereo unspecified) as the compound, how does the augmentation read?
A: inactive

Q: With CC(C)N(C(=O)N1CCC(c2nc(-c3ccncc3)no2)CC1)C(C)C as the compound, how does the augmentation read?
A: inactive

Q: With O=C(CN1C(=O)CC(c2ccco2)Sc2ccccc21)Nc1ccccc1F (stereo unspecified) as the compound, how does the augmentation read?
A: inactive

Q: Which augmentation does the source give for CC(O)c1c(OCc2ccccc2)ncnc1OCc1ccccc1 (stereo unspecified) here?
A: inactive

Q: For O=C(O)c1cc2c(s1)CCCC2, which augmentation is on record?
A: inactive

Q: For CCOC(=O)CN1CC23C=CC(O2)C(C(=O)NC2CCCC2)C3C1=O (stereo unspecified), which augmentation is on record?
A: inactive

Q: With CCOc1ccc2cc(C#N)c(SCC(=O)N3CCC(C)CC3)nc2c1 as the compound, how does the augmentation read?
A: inactive

Q: For CC(=O)Nc1sc2c(c1C#N)CCCCC2, which augmentation is on record?
A: inactive

Q: Which augmentation does the source give for CCCOc1ccc(S(=O)(=O)NCCCN2CCOCC2)c2ccccc12 here?
A: inactive

Q: For O=C(Cn1ccc2ccccc2c1=O)Nc1ccc2c(c1)OCO2, which augmentation is on record?
A: inactive

Q: With CCOCCn1cnc2sc(C(=O)Nc3nc(C)c(C(=O)OCC)s3)c(C)c2c1=O as the compound, how does the augmentation read?
A: inactive

Q: With Nc1nc2ccccc2n1C(=O)CCc1ccccc1 as the compound, how does the augmentation read?
A: inactive

Q: For Cc1sc2nc(CN3CCN(S(=O)(=O)c4cccc5nonc45)CC3)[nH]c(=O)c2c1C, which augmentation is on record?
A: inactive

Q: With O=C(CN1CCC(n2nnc3ccccc32)CC1)Nc1ccc2c(c1)CCC2 as the compound, how does the augmentation read?
A: inactive

Q: Which augmentation does the source give for O=C(Nc1ncc(Cc2ccccc2)s1)C1CCCO1 (stereo unspecified) here?
A: inactive

Q: For O=C(Cc1c(F)cccc1Cl)Nc1ccncc1, which augmentation is on record?
A: inactive

Q: For CCCCCCc1ccc(-c2ncc(N)cn2)cc1, which augmentation is on record?
A: inactive

Q: For CCc1nnc(NC(=O)CSc2nnc(-c3ccoc3C)n2CC(C)C)s1, which augmentation is on record?
A: inactive

Q: Which augmentation does the source give for COc1nc(C)ccc1-c1noc(-c2ccncc2)n1 here?
A: inactive

Q: With Cc1noc(/C=C/N(C)C)c1S(=O)(=O)N1CCc2ccccc21 as the compound, how does the augmentation read?
A: inactive

Q: With O=C(Nc1ccc2c(c1)OCCO2)c1cnc2n(c1=O)CCS2 as the compound, how does the augmentation read?
A: inactive

Q: With Cc1[nH]nc(N=CC2=C(O)CC(C)(C)CC2=O)c1-c1ccccc1 as the compound, how does the augmentation read?
A: inactive

Q: Which augmentation does the source give for Cc1csc(SCCn2c(N3CCCC3)nc3c2c(=O)[nH]c(=O)n3C)n1 here?
A: inactive

Q: Which augmentation does the source give for O=C(Nc1ccccc1Cl)c1c(F)c(F)c(F)c(F)c1F here?
A: inactive

Q: With O=C(COc1nnnc2ccccc12)N1CCCc2ccccc21 as the compound, how does the augmentation read?
A: inactive

Q: Which augmentation does the source give for CC1(C)CC(=O)c2cnc(NCc3ccco3)nc2C1 here?
A: inactive

Q: Which augmentation does the source give for COC(=O)C1=C(C)OC(N)=C(C#N)C1c1c(C)nn(-c2ccccc2)c1Cl (stereo unspecified) here?
A: inactive

Q: For CCCNC(=O)c1cc(S(=O)(=O)N2CCc3ccccc32)ccc1F, which augmentation is on record?
A: inactive

Q: With O=C(CSc1ncc(-c2ccc(F)cc2)[nH]1)N1CCCCC1 as the compound, how does the augmentation read?
A: inactive

Q: With CC(C)OC(=O)CSc1nnc(-c2ccc(O)cc2)n1Cc1ccccc1 as the compound, how does the augmentation read?
A: inactive

Q: Which augmentation does the source give for CSC1CCCCC1(O)CSc1nc2c(cc1C#N)CCCC2 (stereo unspecified) here?
A: inactive

Q: Which augmentation does the source give for Cc1cc(C)cc(NC(=O)C2CCCN(c3nccc(C)n3)C2)c1 (stereo unspecified) here?
A: inactive

Q: Which augmentation does the source give for Cn1c(/C=N/n2cnnc2)nc2ccccc21 here?
A: inactive

Q: Which augmentation does the source give for Cc1ccccc1NC(=O)C1CCN(c2cnccn2)CC1 here?
A: inactive

Q: Which augmentation does the source give for O=C(Nc1cccnc1)Nc1ccc(F)c(Cl)c1 here?
A: inactive

Q: Which augmentation does the source give for C(=C\c1ccccc1)/CN1CCN(Cc2ccc3c(c2)OCCO3)CC1 here?
A: inactive

Q: Which augmentation does the source give for CCOC(=O)N1CCN(CCC(=O)c2ccc(Cl)cc2)CC1 here?
A: inactive

Q: Which augmentation does the source give for CCOC(=O)CSc1nc2ccccc2n1CC(=O)N1CCN(c2ccccc2)CC1 here?
A: inactive

Q: With COc1ccccc1C(=O)NCC(=O)Nc1ccccc1 as the compound, how does the augmentation read?
A: inactive

Q: With CCC(C)(C)NC(=O)CN(C(=O)c1snc(C(N)=O)c1N)c1ccc2c(c1)OCO2 as the compound, how does the augmentation read?
A: inactive

Q: With COC(=O)c1ccccc1NC(=O)C1CC(=O)N(c2ccc(F)cc2)C1 (stereo unspecified) as the compound, how does the augmentation read?
A: inactive

Q: For Cc1cc(Cl)c(S(=O)(=O)N2CCN(c3ccc(F)cc3)CC2)cc1OCC(N)=O, which augmentation is on record?
A: inactive

Q: With Cc1ccc(-n2nnnc2SCC(=O)N2CCN(C(=O)c3ccco3)CC2)c(C)c1 as the compound, how does the augmentation read?
A: inactive

Q: Which augmentation does the source give for O=S(CC(O)COCc1ccc(Cl)cc1)c1ccccn1 (stereo unspecified) here?
A: inactive

Reference: PubChem BioAssay AID457 (Sanford-Burnham Center for Chemical Genomics, 2006)
